Source: PubChem (The Scripps Research Institute Molecular Screening Center)
An excerpt weighted towards active compounds, which were near 1.8% of everything screened.
PME-1 inh: PME-1 inhibitors via competitive probe labeling, primary screen, biochemical, fluorescence polarization, FP-Rh probe, HTS; Protein phosphatase methylesterase 1 (Homo sapiens), Q9Y570; recombinant PME-1; inhibition, % at 5.9 µM; 320,000 compounds, 0.53% hits;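 active = inhibition above the campaign mean of all compounds plus 3 SD, cut at about 26% in these data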;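 also: competitive labeling of PME-1 active site by serine hydrolase directed probe; inhibitors block probe labeling so polarization falls and inhibition rises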
GSTO1 inh: inhibitors of recombinant GSTO1, primary screen, counter-screen for RBBP9 inhibitor project, biochemical, fluorescence polarization; inhibition, % at 5.96 µM; activity-based probe fluorescence polarization; Glutathione S-transferase omega-1 (Homo sapiens), P78417; AID 1974, 2009; 300,000 compounds, 1.1% hits;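 active = inhibition above the campaign mean inhibition plus 3 SD, cut at about 35% in these data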
LYPLA2 counter: LYPLA2 inhibitors, primary screen, counter-screen for PME1 inhibitor project, biochemical, fluorescence polarization, FP-Rh probe ABPP | recombinant LYPLA2 | inhibition, % at 5.9 µM | 320,000 compounds, 0.38% hits | AID 2177, 2009;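 active = inhibition above the screen-wide mean plus 3 SD, limit set per campaign, cut at about 26% in these data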
PAD4 inh: human PAD4 inhibitors, primary screen, biochemical, fluorescence polarization, 1536-well format. Protein-arginine deiminase type-4 (Homo sapiens), Q9UM07. recombinant PAD4, RCA probe fluorescence polarization. inhibition, % at 6.36 µM. 330,000 compounds, 0.41% hits. AID 485272, 2010;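 active = percent inhibition above a cutoff equal to the mean of all tested compounds plus 3 SD, cut at about 15% in these data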
Target sequence (Q9UM07 whole entry, looked up): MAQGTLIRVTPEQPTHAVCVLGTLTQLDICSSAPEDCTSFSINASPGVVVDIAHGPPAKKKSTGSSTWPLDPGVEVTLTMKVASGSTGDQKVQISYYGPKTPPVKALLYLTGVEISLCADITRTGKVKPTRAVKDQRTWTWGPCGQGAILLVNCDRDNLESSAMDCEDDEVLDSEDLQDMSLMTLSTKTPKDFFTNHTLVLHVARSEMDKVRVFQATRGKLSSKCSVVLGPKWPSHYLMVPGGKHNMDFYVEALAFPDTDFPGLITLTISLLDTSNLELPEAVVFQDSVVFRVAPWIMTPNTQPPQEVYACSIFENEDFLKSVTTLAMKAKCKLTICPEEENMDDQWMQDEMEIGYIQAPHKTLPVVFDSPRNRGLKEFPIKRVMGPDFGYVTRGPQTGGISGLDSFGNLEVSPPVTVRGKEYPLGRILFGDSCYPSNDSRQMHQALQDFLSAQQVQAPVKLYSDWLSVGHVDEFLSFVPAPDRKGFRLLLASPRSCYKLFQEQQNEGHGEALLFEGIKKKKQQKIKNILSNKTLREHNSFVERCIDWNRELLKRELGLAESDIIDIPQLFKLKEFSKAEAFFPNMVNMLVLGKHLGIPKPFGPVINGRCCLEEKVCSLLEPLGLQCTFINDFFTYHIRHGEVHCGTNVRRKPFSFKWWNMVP
LYPLA1 counter: LYPLA1 inhibitors, primary screen, counter-screen for PME1 inhibitor project, biochemical, fluorescence polarization, FP-Rh probe ABPP; 320,000 compounds, 0.16% hits; Acyl-protein thioesterase 1 (Homo sapiens), O75608; recombinant LYPLA1; inhibition, % at 5.9 µM;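 active = inhibition above the mean of all tested compounds plus 3 SD, set per campaign, cut at about 14% in these data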;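 also: inhibitors block serine hydrolase probe labeling of LYPLA1 so polarization falls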
Fam108B counter: mouse Fam108B serine hydrolase inhibitors, primary screen, counter-screen for RBBP9 inhibitor project, biochemical, fluorescence polarization | inhibition, % at 9.51 µM | recombinant Fam108B, FP-Rh probe fluorescence polarization | 300,000 compounds, 0.33% hits;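 active = inhibition above the screen mean inhibition plus 3 SD, computed separately per campaign, cut at about 18% in these data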;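 also: inhibitors lower polarization as less probe binds the enzyme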
LYPLA2 confirm: LYPLA2 inhibitors, retest, confirmation, counter-screen for PME1 inhibitor project, biochemical, fluorescence polarization, FP-Rh probe ABPP | shares compounds with LYPLA2 counter | recombinant LYPLA2 | inhibition, % at 5.9 µM | 1,100 compounds, 72% hits | AID 2232, 2010;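 active = mean inhibition across replicates above the hit cutoff set in the primary screen, cut at about 26% in these data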;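 also: blocked labeling of the enzyme by serine hydrolase FP-Rh probe lowers polarization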
LYPLA2 gel ABPP: LYPLA2 inhibitors in proteome, late-stage follow-up, gel-based competitive ABPP, fluorescence, assay provider; shares compounds with LYPLA2 counter; rhLYPLA2 in mouse brain proteome, gel ABPP FP-Rh; inhibition, % at 20 µM; 150 compounds, 30% hits; AID 652029, 2013;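 active = inhibition of LYPLA2 enzyme probe labeling above about 50%, limit read from the data; inactive = inhibition below that limit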;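 also: loss of FP-Rh probe labeling of the LYPLA2 gel band measured as band density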
Of the large screens only hits and unclear results are named; the others gave an inactive call (follow-up assays come after a bar, where shown).

Cc1ccc(C(=O)N2CC(=O)Nc3ccc(F)cc3C2c2ccc(F)cc2)cc1[N+](=O)[O-] (stereo not given)	LYPLA2 counter 34 | LYPLA2 confirm 30
C[C@@H]1Cc2c(O)c(O)cc(O)c2C(=O)O1	none
Cc1cc(OCC(=O)N2CCOCC2)ccc1[N+](=O)[O-]	none
Cc1cc(NC(=O)c2ccc3c(c2)C(=O)N(C2CCCCC2)C3=O)no1	none
COc1ccc(CC(=O)Nc2cc(S(=O)(=O)Nc3ccc(OC)cc3)ccc2OC)cc1	none (no result: PME-1 inh, GSTO1 inh, LYPLA2 counter, LYPLA1 counter, Fam108B counter)
CCCCCC(C)NC(=O)c1cc(S(=O)(=O)N2CCCCC2)ccc1N1CCOCC1 (stereo not given)	none (no result: GSTO1 inh, Fam108B counter)
Cc1ccc(SCc2[nH]nc3c2C(C(C)C)C(C#N)=C(N)O3)cc1 (stereo not given)	none
O=C(c1cc(-c2cccs2)on1)N1CCN(c2ccc(F)cc2)CC1	LYPLA2 counter 28 | LYPLA2 confirm 27
O=c1cnnc(Nc2ccc(F)cc2)[nH]1	none
O=C(CN1C(=O)CSc2ccc(C(F)(F)F)cc21)Nc1ccccc1	LYPLA2 counter 37 | LYPLA2 confirm 37
O=[N+]([O-])c1cc(-n2cnnn2)ccc1N1CCC(Cc2ccccc2)CC1	LYPLA2 counter 28 | LYPLA2 confirm 34
O=C(c1cccs1)N1CCN(c2ncc(Br)cn2)CC1	none
CN(CCN1CCOCC1)Cc1nc(-c2ccc(Cl)cc2)no1	none
O=C(CSc1nnc(SCc2ccc(Cl)cc2)s1)N/N=C/c1c[nH]c2ccccc12	LYPLA2 counter 45 | LYPLA2 confirm 58
CCN(C1CCCCC1)S(=O)(=O)CCNC(=O)c1ccc2c(c1)OCO2	none
NS(=O)(=O)c1ccc2nc(NC(=O)c3ccc4ncsc4c3)sc2c1	none
COc1ccc(-c2cc(C(=O)N3CCN(c4ccc(F)cc4)CC3)no2)cc1OC	LYPLA2 counter 39 | LYPLA2 confirm 33
Cc1ccc2c(c1)cc1c(=O)n(CC(=O)NCc3ccccn3)nc(C)n12	none
CC(=O)Nc1ccc(N(C(=O)CNC(=O)c2cccs2)C(C(=O)NCC2CCCO2)c2ccccc2)cc1 (stereo not given)	none
OC(COCc1cccs1)CN1CCN(c2cccc(C(F)(F)F)c2)CC1 (stereo not given)	LYPLA2 counter 34 | LYPLA2 confirm 29
COc1cccc(NC(=O)CN2C(=O)COc3ccc(C)cc32)c1	LYPLA2 counter 31 | LYPLA2 confirm 29
COc1ccc(N2CCN(C(=O)CSc3nc4[nH]ncc4c(=O)n3-c3cccc4ccccc34)CC2)cc1	LYPLA2 counter 34 | LYPLA2 confirm 30
O=C(Nc1cccc2ncccc12)c1ccc(Br)c([N+](=O)[O-])c1	LYPLA2 counter 33 | LYPLA2 confirm 47
CCN(CC)c1ccc(NC(=O)C2=CC=CN3CCS(=O)(=O)N=C23)cc1	none (no result: GSTO1 inh, Fam108B counter)
O=C(/C=C/c1ccc(OC(F)F)cc1)Nc1cccc(S(=O)(=O)N2CCOCC2)c1	none
O=C(c1cc(COc2ccc(F)cc2F)on1)N1C[C@H]2CC[C@H]1C2	LYPLA2 counter 27 | LYPLA2 confirm inactive
Cc1cccc(Nc2c([N+](=O)[O-])cc(C(=O)N3CC(=O)Nc4ccccc43)cc2[N+](=O)[O-])c1	LYPLA2 counter 32 | LYPLA2 confirm 38
COc1cccc(NC(=O)COc2nc3ccccc3nc2C)c1	LYPLA2 counter 27 | LYPLA2 confirm 32
Cc1c([N+](=O)[O-])cc(C(=O)Nc2ccc(Cc3ccncc3)cc2)cc1[N+](=O)[O-]	LYPLA2 counter 29 | LYPLA2 confirm 28
O=C(NCc1ccccc1C(F)(F)F)C1CC(c2ccccc2[N+](=O)[O-])=NO1 (stereo not given)	none
O=C(NC(=S)Nc1ccc(Cl)c(C(=O)O)c1)c1cccc(COc2ccccc2)c1	LYPLA2 counter 37 | LYPLA2 confirm 38
O=C(COc1ccc(Cl)cc1)N1CCN(Cc2ccc3c(c2)OCO3)CC1	LYPLA2 counter 34 | LYPLA2 confirm 29
COc1ccc(-n2c(C)cc(C(=O)Cn3nnc4ccccc4c3=O)c2C)cc1	LYPLA2 counter 27 | LYPLA2 confirm inactive
O=C(COc1ncnc2ccccc12)c1ccc(Cl)cc1	LYPLA2 counter 29 | LYPLA2 confirm inactive
CC(=O)Nc1cccc(C(=O)Nc2ccccc2C(=O)O)c1	none
COc1cc2[nH]c(=S)nc(Nc3ccc(NC(C)=O)cc3)c2cc1OC	none
CC(NC(=O)CCC(=O)Nc1ccccc1O)c1ccccc1 (stereo not given)	none
CCCCN(C)C(=O)c1nc2ccccn2c1CN1CCSCC1	none
CC(C)c1ccc(NC(=O)c2ccc3c(c2)C(=O)N(Cc2cccnc2)C3=O)cc1	LYPLA2 counter 51 | LYPLA2 confirm 53 | LYPLA2 gel ABPP inactive
CCCN(C(=O)c1ccc(N(C)S(=O)(=O)c2ccc(C)cc2)cc1)C1CCS(=O)(=O)C1 (stereo not given)	none
Cc1ccc(C(=O)N2CC(=O)Nc3ccc(F)cc3C2c2ccccc2)cc1[N+](=O)[O-] (stereo not given)	LYPLA2 counter 34 | LYPLA2 confirm 34
COC(=O)Cc1ccc(NC(=O)c2ccc3c(c2)C(=O)N(Cc2cccnc2)C3=O)cc1	LYPLA2 counter 28 | LYPLA2 confirm 26
CCn1cc(C(=O)N2CCCC(N3CCN(c4cccc(C(F)(F)F)c4)CC3)C2)cn1 (stereo not given)	LYPLA2 counter 32 | LYPLA2 confirm inactive
COc1ccc(C(=O)NC(=S)Nc2ccc(Cc3ccncc3)cc2)cc1	LYPLA2 counter 32 | LYPLA2 confirm 35
O=C(CCN1C(=O)/C(=C/c2ccccc2)SC1=S)NNC(=O)c1cccnc1	none
Cc1c(NC(=S)NC(=O)c2ccc(COc3ccccc3)cc2)cccc1C(=O)O	LYPLA2 counter 30 | LYPLA2 confirm inactive
O=C(COc1ccc(S(=O)(=O)NCc2ccccc2)cc1Cl)NCc1ccncc1	LYPLA2 counter 41 | LYPLA2 confirm 46
